{"source": "paper PMC4336329", "about": "(PLoS ONE, 2015)", "note": "Among all 310,000 compounds or so, about 14,000 (4.5%) showed an effect of 50% or more. The effect is printed as a negative number. The sample as a whole holds a higher share of strong results than the screen did.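 Further: peak tail current of the secondary pulse compared with the same well before compound.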"}
{"target": "human ether-à-go-go-related gene (hERG) potassium channel (human, UniProt Q12809)", "sequence (Q12809 whole entry, looked up)": "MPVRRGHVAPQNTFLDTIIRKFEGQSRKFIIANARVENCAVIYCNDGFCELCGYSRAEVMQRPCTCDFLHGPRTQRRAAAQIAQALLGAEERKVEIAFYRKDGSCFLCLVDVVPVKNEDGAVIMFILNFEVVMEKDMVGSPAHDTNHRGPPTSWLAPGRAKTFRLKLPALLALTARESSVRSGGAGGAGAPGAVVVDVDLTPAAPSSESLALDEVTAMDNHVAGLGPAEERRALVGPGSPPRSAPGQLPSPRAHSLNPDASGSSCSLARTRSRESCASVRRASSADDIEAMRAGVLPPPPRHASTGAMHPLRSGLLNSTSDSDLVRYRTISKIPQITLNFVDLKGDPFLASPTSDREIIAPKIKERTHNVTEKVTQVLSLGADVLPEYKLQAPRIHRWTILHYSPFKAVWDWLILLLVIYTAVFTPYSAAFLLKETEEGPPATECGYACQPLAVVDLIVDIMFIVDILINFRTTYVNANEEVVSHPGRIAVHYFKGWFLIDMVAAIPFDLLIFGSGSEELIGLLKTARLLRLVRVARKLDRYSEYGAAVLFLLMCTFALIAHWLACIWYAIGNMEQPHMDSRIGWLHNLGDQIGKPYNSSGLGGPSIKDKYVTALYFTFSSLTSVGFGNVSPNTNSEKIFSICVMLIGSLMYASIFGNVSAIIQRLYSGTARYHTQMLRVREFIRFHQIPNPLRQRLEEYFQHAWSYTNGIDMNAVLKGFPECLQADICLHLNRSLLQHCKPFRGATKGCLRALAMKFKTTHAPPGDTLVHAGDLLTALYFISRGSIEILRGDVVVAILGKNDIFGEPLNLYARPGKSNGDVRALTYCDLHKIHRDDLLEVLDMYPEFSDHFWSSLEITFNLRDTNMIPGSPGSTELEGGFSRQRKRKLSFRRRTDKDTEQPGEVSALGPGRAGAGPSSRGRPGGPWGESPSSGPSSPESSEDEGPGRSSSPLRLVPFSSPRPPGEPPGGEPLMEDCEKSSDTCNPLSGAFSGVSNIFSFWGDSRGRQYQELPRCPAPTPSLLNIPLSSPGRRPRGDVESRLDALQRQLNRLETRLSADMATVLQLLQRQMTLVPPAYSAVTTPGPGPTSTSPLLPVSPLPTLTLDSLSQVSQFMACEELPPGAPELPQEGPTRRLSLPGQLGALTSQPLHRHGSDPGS", "assay": "primary screen, population patch clamp on CHO cells stably expressing hERG; higher = less effect of the substance", "units": {"hERG current change (%, negative = inhibition) at 10uM": "%"}}
{"smiles": "O=C(c1ccc(Cn2cnnn2)cc1)N1CCCC(Nc2ccc(F)cc2)C1", "note": "(centres unmarked)", "hERG current change (%, negative = inhibition) at 10uM": -0.196}
{"smiles": "N#CC1=C(N)SC(N)=C(C#N)C1CCc1ccccc1", "hERG current change (%, negative = inhibition) at 10uM": 26.4}
{"smiles": "Cc1ccc(CSCCNC(=O)CN(c2cccc([N+](=O)[O-])c2)S(C)(=O)=O)cc1", "hERG current change (%, negative = inhibition) at 10uM": -53.2}
{"smiles": "CCOC(=O)CSc1nc2ccccc2c(=O)n1CCN1CCOCC1", "hERG current change (%, negative = inhibition) at 10uM": -50.3}
{"smiles": "COc1ccc(/C=N/NC(=O)c2cc(-c3ccccc3OC(C)C)nc3ccccc23)cc1CN1CCOCC1", "hERG current change (%, negative = inhibition) at 10uM": -4.54}
{"smiles": "CCn1c(SCC(=O)NC2CCCC2)nnc1-c1ccncc1", "hERG current change (%, negative = inhibition) at 10uM": 16.4}
{"smiles": "Cl.O=C(CN1CCN(C2CCCCC2)CC1)Nc1cccc2ccccc12", "hERG current change (%, negative = inhibition) at 10uM": -31.2}
{"smiles": "O=C(O)c1ccccc1C(=O)Nc1ccc(S(=O)(=O)N2CCCC2)cc1", "hERG current change (%, negative = inhibition) at 10uM": 22.3}
{"smiles": "COc1ccc(OC)c(CCNC(=O)CC2(CC3=NS(=O)(=O)c4ccccc4N3)CCCC2)c1", "hERG current change (%, negative = inhibition) at 10uM": -11.2}
{"smiles": "CC(C)c1ccc(/C=C/C(=O)N2CCc3ccccc3C2)cc1", "hERG current change (%, negative = inhibition) at 10uM": 3.46}
{"smiles": "Nc1nc(Cn2nnc(-c3ccccc3Cl)n2)nc(N2CCOCC2)n1", "hERG current change (%, negative = inhibition) at 10uM": -54.4}
{"smiles": "O=C(Nc1ccc2cn[nH]c2c1)c1ccc(S(=O)(=O)N2CCOCC2)cc1", "hERG current change (%, negative = inhibition) at 10uM": -19.7}
{"smiles": "CCCNC(=O)CSc1nc2ccccc2c(=O)n1CCC", "hERG current change (%, negative = inhibition) at 10uM": 3.3}
{"smiles": "COc1ccccc1NC(=O)COc1ccc(Br)cc1CO", "hERG current change (%, negative = inhibition) at 10uM": -4.58}
{"smiles": "CCOc1ccc(CC(=NCCc2ccccc2)C2=C(O)CC(C)(C)CC2=O)cc1OCC", "hERG current change (%, negative = inhibition) at 10uM": -21.3}
{"smiles": "O=C(CNC(=O)c1ccc(Br)cc1)OCC(=O)c1ccccc1", "hERG current change (%, negative = inhibition) at 10uM": 10.2}
{"smiles": "COC(=O)Cc1ccc(NC(=S)NCc2ccc(OC)cc2)cc1", "hERG current change (%, negative = inhibition) at 10uM": -18.2}
{"smiles": "CCOc1ccc(NC(=O)CN2C(=O)COc3ccc(Cl)cc32)cc1", "hERG current change (%, negative = inhibition) at 10uM": 0.412}
{"smiles": "Cc1ccc(OCCn2c(=O)cnc3ccccc32)cc1", "hERG current change (%, negative = inhibition) at 10uM": -9.95}
{"smiles": "N#Cc1nc(COc2ccc(F)cc2)oc1N1CCCC1", "hERG current change (%, negative = inhibition) at 10uM": -46.7}
{"smiles": "CN1CCN(C(=O)/C(=C/c2cccc([N+](=O)[O-])c2)NC(=O)c2ccccc2)CC1", "hERG current change (%, negative = inhibition) at 10uM": -72.6}
{"smiles": "CC(CN1CCC(n2nccc2NC(=O)CCCc2ccccc2)CC1)c1ccccc1", "note": "(centres unmarked)", "hERG current change (%, negative = inhibition) at 10uM": -51.9}
{"smiles": "CCCn1c(SCC(=O)c2[nH]c(C)c(C(C)=O)c2C)n[nH]c1=O", "hERG current change (%, negative = inhibition) at 10uM": -1.57}
{"smiles": "Cc1ccc(-n2cc(CN(C)Cc3nccn3C)c(-c3cccc(C)c3)n2)cc1", "hERG current change (%, negative = inhibition) at 10uM": -16.1}
{"smiles": "Cc1ccc2nc(C3CCN(CC(=O)N4CCCCCC4)CC3)[nH]c2c1", "hERG current change (%, negative = inhibition) at 10uM": -22.2}
{"smiles": "CCOC(=O)N1CCC(NC(=O)c2cc(C(=O)NC3CCCC3)ccc2CO)CC1", "hERG current change (%, negative = inhibition) at 10uM": 12.9}
{"smiles": "CCCc1cc(=O)oc2cc(OCC(=O)NC3CCN(Cc4ccccc4)CC3)ccc12", "hERG current change (%, negative = inhibition) at 10uM": -60.2}
{"smiles": "c1ccc(-c2nc(CSc3nnc(-c4cccs4)o3)cs2)cc1", "hERG current change (%, negative = inhibition) at 10uM": -9.61}
{"smiles": "C/C(=N\\NC(=O)CN(c1ccc(Oc2ccccc2)cc1)S(C)(=O)=O)C(C)(C)C", "hERG current change (%, negative = inhibition) at 10uM": 7.07}
{"smiles": "Cc1ccccc1C(=O)N1CCC(C(=O)NC(C)c2ccc(-n3ccnc3)cc2)CC1", "note": "(centres unmarked)", "hERG current change (%, negative = inhibition) at 10uM": -23}
{"smiles": "COc1ccc(C2=C(C=Nc3c(C)n(C)n(-c4ccccc4)c3=O)C(c3ccccc3C)c3ccccc3O2)cc1OC", "note": "(centres unmarked)", "hERG current change (%, negative = inhibition) at 10uM": 11.7}
{"smiles": "Cc1ccc(NCc2nnc(SCC(=O)NCc3ccco3)n2CC2CCCO2)cc1Cl", "note": "(centres unmarked)", "hERG current change (%, negative = inhibition) at 10uM": -7.7}
{"smiles": "O=C(N/N=C/c1ccncc1)c1cc([N+](=O)[O-])cc([N+](=O)[O-])c1O", "hERG current change (%, negative = inhibition) at 10uM": 4.15}
{"smiles": "CCOCCCn1cnc2c(c1=O)c1nc3ccccc3nc1n2-c1ccccc1", "hERG current change (%, negative = inhibition) at 10uM": -30.6}
{"smiles": "COc1ccccc1C(=O)NCCC(=O)NCC(c1ccccc1OC)N1CCCC1", "note": "(centres unmarked)", "hERG current change (%, negative = inhibition) at 10uM": 29.8}
{"smiles": "O=C1C(=O)N(CCCN2CCOCC2)C(c2ccc(F)cc2)/C1=C(/O)c1ccccc1", "note": "(centres unmarked)", "hERG current change (%, negative = inhibition) at 10uM": 23}
{"smiles": "COc1ccccc1-n1c(=O)[nH]c2c(C(N)=O)nc(CC(C)C)nc21", "hERG current change (%, negative = inhibition) at 10uM": 5.01}
{"smiles": "CCn1nc(C)cc1C(=O)N1CCCC(N(C)CCc2ccc(OC)c(OC)c2)C1", "note": "(centres unmarked)", "hERG current change (%, negative = inhibition) at 10uM": -16.2}
{"smiles": "CCn1ccnc1CN(C)Cc1cn(-c2cc(C)ccc2C)nc1-c1ccccc1", "hERG current change (%, negative = inhibition) at 10uM": -51.7}
{"smiles": "COc1ccc(C2C(C#N)=C(N)Oc3n[nH]c(C)c32)cc1Cn1nnc2ccccc21", "note": "(centres unmarked)", "hERG current change (%, negative = inhibition) at 10uM": -8.03}
{"smiles": "Cc1ccccc1NC(=O)COC(=O)c1cccc(S(=O)(=O)N2CCCCC2)c1", "hERG current change (%, negative = inhibition) at 10uM": -6.55}
{"smiles": "CCOc1ccccc1CN1CCN(C/C=C/c2ccc(OC)cc2)CC1CCO", "note": "(centres unmarked)", "hERG current change (%, negative = inhibition) at 10uM": -65}
{"smiles": "CCCNS(=O)(=O)c1ccc(OCC(=O)N2CCc3ccccc3C2)c(C)c1", "hERG current change (%, negative = inhibition) at 10uM": -65.9}
{"smiles": "Cn1c(-c2ccccc2)cnc1NCc1ccccc1", "hERG current change (%, negative = inhibition) at 10uM": -21.3}
{"smiles": "O=C(NCc1cccnc1)C(Cl)(Cl)Cl", "hERG current change (%, negative = inhibition) at 10uM": 0.208}
{"smiles": "COc1ccc(F)cc1C(=O)C1CCCN(C(=O)c2ccc(C(C)=O)s2)C1", "note": "(centres unmarked)", "hERG current change (%, negative = inhibition) at 10uM": -4.71}
{"smiles": "CN1CCN(c2ccc(C(=O)c3ccccc3)cc2[N+](=O)[O-])CC1", "hERG current change (%, negative = inhibition) at 10uM": -53.1}
